Assay [1] is described as follows: Tanguay_ZF_120hpf_JAW_legacy: (Legacy) Oregon State University Tanguay Lab 120 Hour Post-fertilization zebrafish Assay for Jaw Malformation (AID 2283638). The essentials: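 Binary jaw-malformation call at 120 hpf by brightfield microscopy. Embryos (Tropical 5D strain, chorion removed at 4 hpf) were dosed statically at 6 hpf, one per well, at 28C with 0.64% DMSO. Embryos that died were not scored.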

Assay [2] is described as follows: Tanguay_ZF_120hpf_OTIC_legacy: (Legacy) Oregon State University Tanguay Lab 120 Hour Post-fertilization zebrafish Assay for Otic Vesicle Malformation (AID 2283639). The essentials:
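Binary scoring of otic vesicle defects at 120 hpf in zebrafish (Tropical 5D) held under static exposure at 28C, sealed and shaded, with final DMSO 0.64%. Embryos dying by 24 or 120 hpf excluded; fitted positively against DMSO.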

The nature of assay [3]: Tanguay_ZF_120hpf_PE_legacy: (Legacy) Oregon State University Tanguay Lab 120 Hour Post-fertilization zebrafish Assay for Pericardial Edema (AID 2283640).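 On AC50: potency for increased incidence of pericardial edema versus DMSO baseline.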 The essentials:
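Scoring was binary, by brightfield microscopy at 120 hpf, and skipped where mortality occurred. Wild-type embryos were kept under sealed, foil-covered static exposure at 28C in 0.64% (vol/vol) DMSO.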

Assay [4] is described as follows: Tanguay_ZF_120hpf_PFIN_legacy: (Legacy) Oregon State University Tanguay Lab 120 Hour Post-fertilization zebrafish Assay for Pectoral Fin Malformation (AID 2283648).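 Further: each larva judged yes or no for fin defect by brightfield with dead larvae skipped.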 The essentials:
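Binary pectoral fin malformation call at 120 hpf by brightfield microscopy; 5D wild-type zebrafish, chorion removed at 4 hpf, one embryo per well from 6 hpf, static exposure at 28C; DMSO (0.64% final) as baseline.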

Assay [5] can be described thus: Tanguay_ZF_120hpf_CFIN_legacy: (Legacy) Oregon State University Tanguay Lab 120 Hour Post-fertilization zebrafish Assay for Caudal Fin Malformation (AID 2283649). An outline of the steps: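 Binary brightfield scoring of caudal fin defects at 120 hpf after static, light-shielded exposure at 28C from 6 hpf. Tropical 5D embryos, chorion removed with pronase at 4 hpf, final DMSO 0.64%.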

The nature of assay [6]: Tanguay_ZF_120hpf_PIG_legacy: (Legacy) Oregon State University Tanguay Lab 120 Hour Post-fertilization zebrafish Assay for Pigmentation Malformation (AID 2283650). The essentials:
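Brightfield scoring of pigmentation malformation at 120 hpf, recorded as binary present/absent per larva. Exposure: dechorionated 5D wild-type embryos, one per well, static from 6 hpf at 28C, final DMSO 0.64% (vol/vol). Dead embryos not scored.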

A short description of assay [7]: Tanguay_ZF_120hpf_SWIM_legacy: (Legacy) Oregon State University Tanguay Lab 120 Hour Post-fertilization zebrafish Assay for Swim Bladder Malformation (AID 2283654).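 Further: swim bladder malformation in each larva scored yes or no under brightfield.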 The essentials: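 Tropical 5D embryos dechorionated at 4 hpf; 1 embryo/well from 6 hpf; static, sealed, dark exposure at 28C until 120 hpf; final DMSO 0.64%; 5uM trimethyltin chloride positive control; swim bladder defect recorded yes/no; dead embryos not scored.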

Assay [8] can be described thus: Tanguay_ZF_120hpf_NC_legacy: (Legacy) Oregon State University Tanguay Lab 120 Hour Post-fertilization zebrafish Assay for Notochord and Tail Malformation (AID 2283656). The essentials: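 Binary scoring of notochord distortion by brightfield microscopy; embryos dying were not scored. Wild-type Tropical 5D embryos, chorion removed, exposed singly and statically from 6 to 120 hpf, 28C, sealed, 0.64% DMSO.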

Read-out in assay [9]: ABC Transporter (ABCB1), ABCB1 (gene 5243)
Put plainly: CLD_ABCB1_6hr: CellzDirect (CLD) Gene Expression Assay for ABC Transporter (ABCB1) at 6 hours (AID 2283659).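 Further: hits raise ABCB1 transcript above the DMSO vehicle baseline.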 An outline of the steps: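 ABCB1 transcript measured by quantitative nuclease protection assay, chemiluminescent read-out, 6 h after dosing human hepatocyte cultures (0.2% DMSO vehicle, daily redosing). Activity fitted as increase over DMSO baseline; cytotoxicity flagged by phase-contrast morphology.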

Read-out in assay [10]: Broad substrate specificity ATP-binding cassette transporter ABCG2 (Homo sapiens) (UniProt Q9UNQ0)
Put plainly: CLD_ABCG2_6hr: CellzDirect (CLD) Gene Expression Assay for ABC Transporter (ABCG2) at 6 hours (AID 2283660). An outline of the steps:
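ABCG2 mRNA induction measured by qNPA chemiluminescence in human primary hepatocyte cultures, 6 h post-dose. Chemicals tested at several concentrations against a 0.2% DMSO vehicle; positive-direction fit relative to DMSO.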

Assay [11] in a line: Tanguay_ZF_120hpf_SOMI_legacy: (Legacy) Oregon State University Tanguay Lab 120 Hour Post-fertilization zebrafish Assay for Somite Malformation (AID 2283647). The essentials:
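Binary somite-defect scoring at 120 hpf, omitted for embryos that died, in wild-type (Tropical 5D) zebrafish with chorion removed by pronase at 4 hpf; static exposure began 6 hpf, single embryos per well, 28C, 0.64% DMSO; fitted positive versus DMSO.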

The nature of assay [12]: Tanguay_ZF_120hpf_CIRC_legacy: (Legacy) Oregon State University Tanguay Lab 120 Hour Post-fertilization zebrafish Assay for Circulatory Malformation (AID 2283651). An outline of the steps:
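Binary circulatory malformation call at 120 hpf by brightfield imaging of zebrafish larvae; chorion removed at 4 hpf, static exposure from 6 hpf in sealed dark plates at 28C, final DMSO 0.64%; non-mortality endpoints skipped if embryo died.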

A short description of assay [13]: Tanguay_ZF_120hpf_TRUN_legacy: (Legacy) Oregon State University Tanguay Lab 120 Hour Post-fertilization zebrafish Assay for Truncated Body (AID 2283655). The essentials: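 Binary presence/absence of truncated body is recorded at 120 hpf by brightfield, with non-mortality endpoints skipped after death. Exposure is static from 6 hpf in sealed dark plates at 28C, using dechorionated wild-type zebrafish, 0.64% DMSO.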

Assay [14] deals with Thyroperoxidase (TPO), gene 54314. Put plainly: CCTE_Simmons_AUR_rTPO: CCTE's Amplex UltraRed Assay for Thyroperoxidase (TPO) Inhibition, Simmons Lab (AID 2283662).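 Further: potency for loss of signal meaning inhibition of peroxidase activity.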 The essentials:
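Rat thyroid microsomes (5 ug protein) with 25 uM Amplex UltraRed and 300 uM H2O2 in 200 mM phosphate buffer, 30 min at 37C in dark; fluorescence 544/590 nm. Eight concentrations, 5 nM–87.5 uM final, 0.5% DMSO, triplicate biological replicates.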

Read-out in assay [15]: xenobiotic metabolism (CYP1A2), CYP1A2 (gene 1544)
Put plainly: CLD_CYP1A2_6hr: CellzDirect (CLD) Gene Expression Assay for xenobiotic metabolism (CYP1A2) at 6 hours (AID 2283663). An outline of the steps: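 mRNA levels quantified by quantitative nuclease protection assay with chemiluminescence, 6 h after dosing human primary hepatocyte cultures (two donors) across several concentrations, vehicle 0.2% DMSO. Induction fitted upward versus DMSO; phase-contrast cytotoxicity annotated.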

Read-out in assay [16]: xenobiotic metabolism (CYP1A1), CYP1A1 (gene 1543)
Put plainly: CLD_CYP1A1_6hr: CellzDirect (CLD) Gene Expression Assay for xenobiotic metabolism (CYP1A1) at 6 hours (AID 2283661). An outline of the steps:
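Read-out 6 h post-dose: qNPA chemiluminescent quantitation of transcript induction against 0.2% DMSO. Cells were cultured primary human hepatocytes from two separate donor preparations; phase-contrast morphology annotated apparent cytotoxicity.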

The structures appear in SMILES notation. Results filed as inconclusive are left out. Activity calls are given as the source filed them. How the source made its calls: active means hit-call score of the fitted dose curve at least 0.9, where 1 is the maximum; inconclusive means response in the unintended direction; inactive means score below 0.9.

Chain of Broad substrate specificity ATP-binding cassette transporter ABCG2 (Homo sapiens) (Q9UNQ0 whole entry, looked up): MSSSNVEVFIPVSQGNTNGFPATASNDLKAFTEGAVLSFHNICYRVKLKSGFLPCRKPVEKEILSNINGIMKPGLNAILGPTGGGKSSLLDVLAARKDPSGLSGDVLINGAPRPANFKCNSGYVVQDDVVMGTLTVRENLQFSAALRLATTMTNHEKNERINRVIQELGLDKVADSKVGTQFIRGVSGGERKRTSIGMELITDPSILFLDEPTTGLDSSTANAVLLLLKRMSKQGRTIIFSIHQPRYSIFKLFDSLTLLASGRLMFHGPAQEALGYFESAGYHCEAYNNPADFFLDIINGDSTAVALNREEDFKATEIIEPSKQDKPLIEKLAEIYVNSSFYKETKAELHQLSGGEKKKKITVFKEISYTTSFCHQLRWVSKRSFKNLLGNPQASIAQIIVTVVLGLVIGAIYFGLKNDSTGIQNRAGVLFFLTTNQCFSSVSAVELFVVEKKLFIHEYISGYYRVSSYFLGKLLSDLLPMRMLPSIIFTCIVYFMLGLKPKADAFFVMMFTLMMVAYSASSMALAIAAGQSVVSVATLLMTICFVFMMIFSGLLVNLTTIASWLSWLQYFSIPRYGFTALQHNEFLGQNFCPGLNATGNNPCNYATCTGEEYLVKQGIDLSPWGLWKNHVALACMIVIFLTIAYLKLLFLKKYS

For the compound `CNC(=O)ON=C(SC)C(=O)N(C)C`, the compound was classed as inactive in assay [1], in assay [2], in assay [3], in assay [4], in assay [5] and in [6]. Moreover, the result in [7], in assay [8], in assay [9] and in assay [10] was inactive.
Regarding `Cc1ccn2nc(S(=O)(=O)Nc3c(F)cccc3F)nc2n1`, the compound was called inactive in assay [1], in assay [2], in [3], in [11], in assay [5] and in assay [6]. Also, the compound was called inactive in assay [12], in [7], in [13], in [8] and in [10].
Regarding `CN(C)NC(=O)CCC(=O)O`, the result in assay [1], in assay [2], in assay [3], in assay [11], in [5] and in assay [6] was inactive. Besides, the compound was called inactive in [7], in assay [13], in [8] and in assay [10].
`C#CC(C)(C)NC(=O)c1cc(Cl)cc(Cl)c1`: the outcome in [1], in [2], in [3], in assay [5], in [6] and in [12] was inactive. Moreover, the result in [7], in assay [8] and in assay [10] was inactive.
A word on the AC50: it is the concentration giving half of the maximal activity seen. As to `CSC1=N[C@@](C)(c2ccccc2)C(=O)N1Nc1ccccc1`, the compound was classed as inactive in assay [1], in [2], in assay [5], in [6], in assay [12] and in assay [7]. Moreover, the compound was classed as inactive in assay [8]. Besides, the AC50 in assay [3] is 2.63 µM (active); in assay [14] it was 25.7 µM (active).
`O=[N+]([O-])c1cc(C(F)(F)F)c(Cl)c([N+](=O)[O-])c1Nc1ncc(C(F)(F)F)cc1Cl`: the outcome in [1], in [2], in assay [3], in [5], in [6] and in assay [12] was inactive. Moreover, the outcome in assay [7] was inactive.
On to `CC(C)N(C(=O)SCC(Cl)=C(Cl)Cl)C(C)C`, for which the compound was called inactive in [2], in assay [3], in assay [6], in assay [12], in [7] and in assay [13]. Besides, the compound was classed as inactive in assay [8] and in assay [10].
As for `CCCCOC(=O)[C@@H](C)Oc1ccc(Oc2ccc(C#N)cc2F)cc1`, the compound was classed as inactive in assay [1], in [3], in assay [5], in assay [6], in assay [13] and in assay [8]. Moreover, the outcome in assay [9] and in assay [15] was inactive.
On to `CCc1cnc(C2=NC(C)(C(C)C)C(=O)N2)c(C(=O)O)c1` (centres undefined), for which the call in [1], in [2], in assay [3], in [5], in assay [6] and in assay [12] was inactive. In addition, the compound was called inactive in [8].
With `CCCCOC(=O)c1ccccc1C(=O)O`, the outcome in assay [1], in assay [2], in assay [3], in assay [5], in assay [6] and in [12] was inactive. In addition, the compound was called inactive in assay [7], in [13], in assay [10] and in assay [16].
